Rab9 prom act: qHTS Assay for Rab9 Promoter Activators; Huh7 Rab9 promoter-luciferase reporter, luminescence, 24 h; Potency, µM (series often up to 9.22 µM), for inactives: top-dose activation, negative = inhibition, hits mostly activators; 320,000 tested, 2.8% active; AID 485297, 2010; note: % of control where 0% means no effect; nearly all actives have a fitted effect of over 60% in size
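Promoter activation is measured as luciferase luminescence in Huh7 cells stably transfected with a Rab9 promoter–luciferase construct, following 24 h compound exposure at 37 °C and 10 min reagent incubation at ambient temperature.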
NPC1 promoter act: qHTS Assay for NPC1 Promoter Activators; Huh7 NPC1 promoter luciferase reporter, 24 h; Potency, µM (titrated, usually from 9.22 µM), for inactives: at the top dose activation, most hits filed as activators; 320,000 tested, 2.4% active; note: % of control where 0% means no effect; nearly all actives have a fitted effect of over 60% in size
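Stable NPC1-promoter luciferase Huh7 line; cpd (DMSO) 24 h, 37 °C, 5% CO2; Amplite luciferase reagent 10 min RT; luminescence readout. qHTS format.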
SMN2 splice up: qHTS Assay for Enhancers of SMN2 Splice Variant Expression. 210,000 tested, 2.8% active. HEK293 SMN2-luciferase splicing reporter, luminescence, 30-36 h. AID 1458, 2008. Potency, µM (doses to about 46.1 µM), for the others: at the top dose activity change, positive = activation, usual class: activators; note: % of control where 0% means no effect; nearly all actives have a fitted effect of over 55% in size
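HEK293 cells carry an SMN2 minigene-luciferase reporter in which exon 7 inclusion puts luciferase in frame. Cells were seeded at 2000 cells/well, attached for 10-12 hours, then exposed to compounds for 30-36 hours at 37C before ONE-Glo luminescence.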
ELG1 DNA repair: qHTS screen for small molecules that inhibit ELG1-dependent DNA repair in human embryonic kidney (HEK293T) cells expressing luciferase-tagged ELG1 | HEK293T ELG1-luciferase reporter, luminescence, 16 h; DNA damage induced by 5-fluorouridine | Potency, µM (highest dose often 46.1 µM), for the others: at the top dose activity change, negative = inhibition, hits mostly inhibitors | 330,000 tested, 2.3% active; note: % is set by controls: 0 for no effect and ±100 for the full control effect; nearly all actives have a fitted effect of over 55% in size
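In this reporter screen, reduction of luminescence relative to DMSO vehicle indicated activity. Compounds and 5-fluorouridine were added together to 2,000 cells per well, incubated for 16 hr at 37 °C, then developed with ONE-Glo.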
FLuc modulator: qHTS profiling assay for firefly luciferase inhibitor/activator using purifed enzyme and Km concentrations of substrates (counterscreen for miR-21 project); 360,000 tested, 6.9% active; Potency, µM (titrated, usually from 57.5 µM), without a hit: at the top dose activity change, negative = inhibition, hits mostly inhibitors; purified FLuc, Km substrates, luminescence inhibition; Luciferin 4-monooxygenase (Photinus pyralis), P08659;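 note: plate controls were vehicle for no effect and reference inhibitor for full effect; nearly all actives have a fitted effect of over 55% in size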
Target sequence (P08659 whole entry, looked up): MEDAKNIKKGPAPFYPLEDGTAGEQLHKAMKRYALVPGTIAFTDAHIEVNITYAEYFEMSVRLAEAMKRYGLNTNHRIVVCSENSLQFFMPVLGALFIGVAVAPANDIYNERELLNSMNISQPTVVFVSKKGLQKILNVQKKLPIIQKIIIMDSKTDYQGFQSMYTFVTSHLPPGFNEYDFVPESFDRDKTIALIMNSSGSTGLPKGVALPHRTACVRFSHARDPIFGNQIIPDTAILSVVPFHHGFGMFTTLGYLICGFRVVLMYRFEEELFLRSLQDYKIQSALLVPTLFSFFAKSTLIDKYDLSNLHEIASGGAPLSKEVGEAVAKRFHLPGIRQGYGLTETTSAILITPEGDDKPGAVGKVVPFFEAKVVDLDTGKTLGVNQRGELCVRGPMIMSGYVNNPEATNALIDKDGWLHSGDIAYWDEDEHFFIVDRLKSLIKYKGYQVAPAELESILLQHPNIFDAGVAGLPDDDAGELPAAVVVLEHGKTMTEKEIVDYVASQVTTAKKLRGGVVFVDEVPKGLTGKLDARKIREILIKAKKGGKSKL
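Purified P. pyralis luciferase, 10 nM final, with Km-level 10 uM D-luciferin and 10 uM ATP in 50 mM Tris acetate pH 7.5, 10 mM Mg acetate, 0.01% Tween-20, 0.05% BSA; 6-point qHTS titration about 60 µM downward; luminescence read.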
ELG1 genotox: qHTS screen for small molecules that induce genotoxicity in human embryonic kidney (HEK293T) cells expressing luciferase-tagged ELG1 | HEK293T ELG1-luciferase reporter, luminescence, 16 h | Potency, µM (highest dose often 46 µM), inactives show top-dose activity change, positive = activation, actives largely listed as activators | AID 504466, 2011 | 330,000 tested, 1.3% active; note: % of control where 0% means no effect; nearly all actives have a fitted effect of over 60% in size
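DMSO vehicle served as control against compound-treated ELG1-luciferase HEK293T cells; exposure lasted 16 hr at 37 °C and 5% CO2, followed by ONE-Glo luminescence detection after 30 min.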
Active calls of the source: *; ? = inconclusive; · = no result given; [ ] = another dose, or the depositor's remark. Sampled rows, rich in hits. Any-hit rate of the full collection: about 9.2%. Calls come from the whole dose curve; as a rule, active = well fitted curve in the direction sought with a large enough effect; inconclusive = small, poorly fitted or top-dose-only effect, or another doubt; inactive = no such curve, though single readings can be large; an effect the other way counts as inactive or inconclusive. Potency is the fitted concentration of half-maximal effect.

SMILES | Rab9 prom act | NPC1 promoter act | SMN2 splice up | ELG1 DNA repair | FLuc modulator | ELG1 genotox
CCCc1nnc(NC(=O)c2cccc(OC)c2)s1 | 4.47µM* | 3.16µM* | ? | ? | 23.9µM* | ?
CC(=O)c1cnc2cc(-c3cccc(Br)c3)nn2c1C | 2µM* | 2.82µM* | 11.2µM* | ? | ? | 13.5%
O=C(c1ccc(-c2ccccc2Cl)o1)N1CCC1 | ? | ? | · | ? | 16.9µM* | ?
CCOC(=O)c1sc(NC(=O)c2ccncc2)c(C#N)c1C | -9.3% | -1.5% | -74.6% | 20.6µM* | 10.7µM* | -3.7%
Cc1cccc(Cc2cnc(NC(=O)c3ccc(C)o3)s2)c1 | ? | ? | -2.1% | ? | 9.53µM* | 5.8µM*
Cc1ccc(C(=O)n2c(=S)nc3ccccn32)cc1 | 0.631µM* | 0.794µM* | 2µM* | ? | 0.12µM* | ?
Cc1ccccc1C(=O)OCc1cc(=O)n2nc(-c3cccs3)sc2n1 | · | · | · | · | -5.5% | ·
COc1ccccc1N1CCN(/N=C/c2ccc([N+](=O)[O-])cc2)CC1 | 3.98µM* | ? | · | ? | 15.1µM* | -4.7%
COc1cc(NC(=O)Cn2c(=O)cc(C)c3c(C)nn(-c4ccc(C)cc4)c32)cc(OC)c1 | · | · | · | · | -3.1% | ·
O=C(N/N=C/c1ccc(OCc2ccccc2)cc1)c1ccco1 | 2.82µM* | ? | · | ? | ? | 19.5%
O=C(COc1ccc(Cl)cc1)OCc1cc(=O)n2nc(-c3cccs3)sc2n1 | · | · | · | · | 0.9% | ·
N#Cc1c(SCC(=O)Nc2nc3ccccc3s2)sc2c(O)cc(=O)[nH]c12 | 17.4% | 1.0% | · | ? | 2.39µM* | 1.4%
CCCN=C(C)C1=C(O)c2ccccc2C1=O | ? | ? | 12.6µM* | ? | 21.3µM* | ?
O=C(Nc1nc2c(ccc3ccccc32)s1)c1ccco1 | ? | ? | 24.0% | ? | 13.5µM* | 6.4%
CC12C=C(/C=C/CCc3ccco3)C(C)(C1)[C@H](CCc1ccco1)CC2=O (some centres undefined) | · | · | -3.7% | · | · | ·
CCc1ccc(-c2nc(SCC(=O)N(C)C3CCS(=O)(=O)C3)n[nH]2)cc1 (centres undefined) | 24.2% | 13.5% | · | ? | ? | 14.4%
CCOC(=O)c1c(NC(=O)c2c(-c3ccccc3)noc2C)sc(C)c1-c1ccccc1 | 21.3% | -10.6% | 0.708µM* | 13.2% | -1.5% | -8.7%
COc1ccc(OC)c(Nc2ncnc3c2cnn3-c2ccccc2)c1 | -1.5% | 10.5% | 10.0% | ? | ? | ?
C(=N\NCc1ccccc1)/c1ccc2ncccc2c1 | 1.58µM* | 1.12µM* | · | ? | 4.26µM* | 2.59µM*
Cc1ccccc1NC(=O)CSc1nc2ccc(NC(=O)CCc3ccccc3)cc2s1 | · | · | · | · | -14.0% | ·
Cc1cc(SCC(=O)c2ccc(Cl)cc2)nc(=O)[nH]1 | 1.58µM* | 1.26µM* | · | ? | 4.78µM* | ?
CN(C)c1ccc(CNC(=O)Cn2ccc3cc(S(=O)(=O)N4CCCCCC4)ccc32)cc1 | · | · | · | · | -6.9% | ·
O=C(COc1ccc2ccc(=O)oc2c1)Nc1cccnc1 | -5.3% | 2.2% | · | ? | -9.6% | 0.6%[9.26 µM]
COc1cc(NC(=O)c2cccs2)c(OC)cc1NC(=O)c1ccco1 | 1.9% | -0.8% | -22.1% | -12.1% | -8.5% | -1.2%
CC(C)(C)[C@@H]1CCC(=O)N(CC[C@H](Sc2ccc(Br)cc2)c2ccccc2)CC1 | · | · | · | 12.2% | · | -2.8%
SMILES | Rab9 prom act | NPC1 promoter act | SMN2 splice up | ELG1 DNA repair | FLuc modulator | ELG1 genotox
O=C(NC1(C(F)(F)F)N=C(c2ccccc2)N(Cc2ccccc2)C1=O)c1ccc(F)cc1 (centres undefined) | · | · | -4.3% | · | -10.2% | ·
CC1CN(c2nc3c(c(=O)n(Cc4ccc(Cl)c(Cl)c4)c(=O)n3C)n2C)CC(C)O1 (centres undefined) | -0.6% | -4.3% | -37.4% | ? | 8.9% | -20.3%
Cc1ccc(/C=N/NC(=O)c2cc(-c3ccccc3)nc3ccccc23)o1 | -1.5% | -17.4% | · | -25.3% | 12µM* | 0.6%
Cc1ccc(C)c(Cn2c(=O)n(CCCCCC(=O)NCc3ccc4c(c3)OCO4)c(=O)c3sccc32)c1 | · | · | 7.2% | · | -15.5% | ·
Cc1cccc(C)c1-n1ncc(C(=O)N2CCN(c3ccccn3)CC2)c1C1CCN(C(=O)OC(C)(C)C)CC1 | · | · | · | · | -4.2% | ·
Cc1cc(C)c2[nH]c(=O)c(CN(Cc3cccs3)C(=S)NCc3ccco3)cc2c1 | -4.0% | 0.4% | -4.4%[1.84 µM] | 20.6µM* | 7.5% | -6.1%
COc1ccc(-c2cc(-c3ccc(OC)c(OC)c3)n[nH]2)c(O)c1 | ? | ? | 22.4µM* | ? | 5.36µM* | 5.8µM*
CCOC(=O)C1(Cc2cccc(OC)c2)CCCN(C(=O)c2cc(C)on2)C1 (centres undefined) | 3.16µM* | ? | · | ? | 12µM* | ?
COC(=O)NC(c1ccccc1)C1(C(=O)OC)C(=O)Cc2ccccc21 (centres undefined) | · | · | 16.8% | · | · | ·
O=C(Nc1ccc(Cl)cc1)Nc1nnc(SCc2ccc(Cl)cc2)s1 | -12.7% | -1.2% | -13.9% | -23.2% | 4.0% | -0.6%
CCOC(=O)c1csc(NC(=O)C2CCCCC2)n1 | 27.1% | 23.2% | ? | ? | ? | ?
CCc1ccc(NC(=O)Cn2c(=O)n(Cc3nc(-c4ccccc4)no3)c(=O)c3cc4c(cc32)OCO4)cc1 | · | · | · | · | -0.6% | ·
COc1ccc(C(=O)N2CC3(CC(c4cccc(NC(=O)COc5ccc(Cl)cc5)c4)=NO3)C[C@@H]2C(N)=O)cc1 (some centres undefined) | -1.7% | 1.0% | · | ? | 10.7µM* | -11.8%
CC[C@@H](C)[C@H](CN[C@H](CNC)[C@@H](C)O)NCCc1ccc(OC)cc1 | -1.0% | -3.8% | · | -11.4% | -1.4% | 5.9%
Cn1c(=O)c(/C=C/c2ccccc2)nc2ccccc21 | 3.55µM* | ? | 11.2µM* | ? | 2.69µM* | ?
COc1ccc2c(C)cc(SCC(=O)N(C)C3CCS(=O)(=O)C3)nc2c1 (centres undefined) | -0.7% | -0.3% | 7.9% | -1.2% | 1.6% | -0.3%
CCOC(=O)N1CCN(C(=O)c2cc(-c3ccc(OCC)cc3)nc3ccccc23)CC1 | ? | 22.6% | 12.6µM* | ? | 0.213µM* | 0.4%
Cn1c(SCC(=O)c2ccccc2)nnc1-c1ccncc1 | -4.3% | 1.2% | 3.3% | ? | -0.5% | 3.2%
Cc1nn(-c2ccc(N3CCOCC3)nn2)c(C)c1CCC(=O)N1CCN(C)CC1 | -3.8% | -0.9% | · | 6.4% | -1.5% | 0.9%
O=C(COC(=O)CCC(=O)c1cccs1)Nc1ccc(F)c(F)c1F | · | · | · | -1.1% | · | -0.2%
O=C(c1ccccc1)n1c(=S)nc2ccccn21 | 3.55µM* | 1µM* | · | ? | 0.426µM* | 0.326µM*

Source: PubChem
